The values that follow come from PMC8159961, “Exploring protein hotspots by optimized fragment pharmacophores” (Nature Communications, 2021).

Structures are written as SMILES.

Sequence of Factor Xa (P00743 41-180 limits assumed): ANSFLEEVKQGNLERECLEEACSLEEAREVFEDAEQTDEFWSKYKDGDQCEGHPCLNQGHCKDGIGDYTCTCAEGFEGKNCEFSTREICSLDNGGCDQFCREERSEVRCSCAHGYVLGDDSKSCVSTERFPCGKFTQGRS
Sequence of Factor Xa (P00743 234-492 limits assumed): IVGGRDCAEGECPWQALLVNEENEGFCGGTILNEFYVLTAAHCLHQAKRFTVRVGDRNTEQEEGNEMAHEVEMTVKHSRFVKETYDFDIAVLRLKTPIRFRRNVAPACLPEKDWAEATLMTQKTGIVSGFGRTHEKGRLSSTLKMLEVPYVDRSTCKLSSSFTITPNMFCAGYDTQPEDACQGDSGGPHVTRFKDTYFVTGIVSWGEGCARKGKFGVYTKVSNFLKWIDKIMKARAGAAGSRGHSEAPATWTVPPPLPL

One assay deals with Factor Xa (bovine, UniProt P00743). Kind of assay: primary screen, binary call; higher = more effect of the substance. Set-up: screenings were carried out in duplicate in one independent experiment. The note with it: 200 µM. The procedure:
Protease inhibitory assays were performed in transparent microtiter plates in a final volume of 200 µL with the use of chromogenic substrates. The reaction rates in the absence and in the presence of the inhibitor were measured; screenings were carried out in duplicate in one independent experiment and Ki values were determined in triplicate in two independent experiments.
Take `N#CC1CCS(=O)(=O)C1` (centres unmarked): the “Factor Xa” value is 0 (inactive).
As to `Cc1ccc(C)n1Cc1ccccc1Cl`, the “Factor Xa” value was 0 (inactive).
The same measure, in the same setting: in the case of `COc1ccccc1C1CCNCC1` it was 0 (inactive).
As to `CC1(C)OC(=O)c2cc(Br)c(O)cc2O1`, the “Factor Xa” value is 0 (inactive).
`Oc1ccc(-n2cncn2)cc1`: the “Factor Xa” value was 0 (inactive).
Regarding `Cc1cc(-c2ccccc2)n[nH]1`, the “Factor Xa” value is 0 (inactive).
On to `COC(=O)c1c(C)nc(C2CC2)[nH]c1=O`, for which the “Factor Xa” value is 0 (inactive).
Take `CC(=O)c1sc(-c2ccc(O)cc2)nc1C`: the “Factor Xa” value was 1 (active).
With `O=C1CCC(=O)N(c2ccccc2)N1`, the “Factor Xa” value is 0 (inactive).
Same read-out and setting: the same measure for `Cc1cnc(C(F)(F)F)cn1`: 0 (inactive); for `O=c1ccc2c([nH]1)CCCC2`: 0 (inactive).
Take `c1ccc(-c2ccncc2)cc1`: the “Factor Xa” value was 0 (inactive).
For `CN(C)c1cc(CN)ccn1`, the “Factor Xa” value was 0 (inactive).
For the molecule `Cc1nc(-c2ccccc2)cs1`, the “Factor Xa” value is 0 (inactive).
The same measure, in the same setting: the same measure for `CC(CN)N1CCc2sccc2C1` (centres unmarked): 0 (inactive); for `CC1C(=O)NC(=O)N1c1ccc(Cl)cc1` (centres unmarked): 0 (inactive).
Still for that read-out and setting: in the case of `O=C1CNCCN1c1ccccc1` it was 0 (inactive); in that of `Cc1nccn1Cc1cccc(C#N)c1`, 0 (inactive); in that of `O=C1NC2(CCCC2)Nc2ccccc21`, 0 (inactive).
`Cn1c(N)nc2ccccc21`: the “Factor Xa” value was 1 (active).
In the case of `O=C(Nc1ccccc1)C1CC1`, the “Factor Xa” value was 0 (inactive).
On to `O=C(O)CC1CCC(=O)N1` (centres unmarked), for which the “Factor Xa” value was 0 (inactive).
Take `NC1CCc2ccccc21` (centres unmarked): the “Factor Xa” value was 0 (inactive).
Still for that read-out and setting: the same measure for `CC(=O)c1ccc2c(c1)CNCC2`: 0 (inactive); for `O=C(O)C1CCCN(C(=O)N2CCCC2)C1` (centres unmarked): 0 (inactive).
Same read-out and setting: the same measure for `Nc1ccc(SC(F)F)cc1`: 0 (inactive); for `N#Cc1ccc(C(=O)N2CCOCC2)cc1`: 0 (inactive); for `c1cnc2c(c1)NCCC2`: 0 (inactive).
Same read-out and setting: the same measure for `CS(=O)(=O)c1ccc(OC(F)(F)F)cc1`: 0 (inactive).
Turning to `CCCN1C(=O)CC(=O)NC1=S`, the “Factor Xa” value was 0 (inactive).
As to `COc1ccc(CN2CCNCC2)cc1F`, the “Factor Xa” value was 0 (inactive).

Another assay deals with 5-HT6 receptor (human, UniProt P50406). The description is as above. The conditions noted are these: 10 µM. On the set-up: hit call from the mean of at least two separate experiments.
Sequence of 5-HT6 receptor (P50406 whole entry, looked up): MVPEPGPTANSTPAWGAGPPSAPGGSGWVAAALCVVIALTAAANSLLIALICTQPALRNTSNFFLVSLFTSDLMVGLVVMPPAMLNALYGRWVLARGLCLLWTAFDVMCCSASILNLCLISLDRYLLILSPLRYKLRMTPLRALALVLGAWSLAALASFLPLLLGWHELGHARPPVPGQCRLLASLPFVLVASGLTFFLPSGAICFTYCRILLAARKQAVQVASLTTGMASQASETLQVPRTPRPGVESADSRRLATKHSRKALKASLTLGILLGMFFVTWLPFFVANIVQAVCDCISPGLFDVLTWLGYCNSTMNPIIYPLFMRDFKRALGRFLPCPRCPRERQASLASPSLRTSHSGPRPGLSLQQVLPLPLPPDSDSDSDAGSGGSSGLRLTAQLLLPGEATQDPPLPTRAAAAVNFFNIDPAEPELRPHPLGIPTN
For the molecule `N#CC1CCS(=O)(=O)C1` (centres unmarked), the 5-HT6 is 0 (inactive).
`Cc1ccc(C)n1Cc1ccccc1Cl`: the 5-HT6 was 0 (inactive).
Still for that read-out and setting: in the case of `COc1ccccc1C1CCNCC1` it was 1 (active).
For `CC1(C)OC(=O)c2cc(Br)c(O)cc2O1`, the 5-HT6 was 1 (active).
As for `Oc1ccc(-n2cncn2)cc1`, the 5-HT6 is 0 (inactive).
Regarding `Cc1cc(-c2ccccc2)n[nH]1`, the 5-HT6 was 0 (inactive).
Take `COC(=O)c1c(C)nc(C2CC2)[nH]c1=O`: the 5-HT6 is 0 (inactive).
As to `CC(=O)c1sc(-c2ccc(O)cc2)nc1C`, the 5-HT6 was 1 (active).
Take `O=C1CCC(=O)N(c2ccccc2)N1`: the 5-HT6 is 0 (inactive).
For `Cc1cnc(C(F)(F)F)cn1`, the 5-HT6 is 0 (inactive).
Same read-out and setting: in the case of `O=c1ccc2c([nH]1)CCCC2` it was 0 (inactive); in that of `c1ccc(-c2ccncc2)cc1`, 0 (inactive); in that of `CN(C)c1cc(CN)ccn1`, 0 (inactive).
`Cc1nc(-c2ccccc2)cs1`: the 5-HT6 was 1 (active).
On to `CC(CN)N1CCc2sccc2C1` (centres unmarked), for which the 5-HT6 is 0 (inactive).
Same read-out and setting: the same measure for `CC1C(=O)NC(=O)N1c1ccc(Cl)cc1` (centres unmarked): 0 (inactive); for `O=C1CNCCN1c1ccccc1`: 0 (inactive); for `Cc1nccn1Cc1cccc(C#N)c1`: 0 (inactive).
Regarding `O=C1NC2(CCCC2)Nc2ccccc21`, the 5-HT6 is 0 (inactive).
Turning to `Cn1c(N)nc2ccccc21`, the 5-HT6 is 0 (inactive).
Take `O=C(Nc1ccccc1)C1CC1`: the 5-HT6 is 0 (inactive).
On to `O=C(O)CC1CCC(=O)N1` (centres unmarked), for which the 5-HT6 was 0 (inactive).
Consider `NC1CCc2ccccc21` (centres unmarked), for which the 5-HT6 is 0 (inactive).
`CC(=O)c1ccc2c(c1)CNCC2`: the 5-HT6 was 0 (inactive).
In the case of `O=C(O)C1CCCN(C(=O)N2CCCC2)C1` (centres unmarked), the 5-HT6 is 0 (inactive).
Regarding `Nc1ccc(SC(F)F)cc1`, the 5-HT6 was 0 (inactive).
In the case of `N#Cc1ccc(C(=O)N2CCOCC2)cc1`, the 5-HT6 was 0 (inactive).
`c1cnc2c(c1)NCCC2`: the 5-HT6 was 0 (inactive).
On the same count and under the same terms, the same measure for `CS(=O)(=O)c1ccc(OC(F)(F)F)cc1`: 0 (inactive).
`CCCN1C(=O)CC(=O)NC1=S`: the 5-HT6 is 0 (inactive).
Still for that read-out and setting: the same measure for `COc1ccc(CN2CCNCC2)cc1F`: 0 (inactive).
